Assay outcomes as filed in PubChem.
A selection: hits, their analogues and other compounds. The true share with any hit is near 6.9%.
Cy5 interf NS3h – enhances or quenches Cy5 fluorescence in NS3h assay. Cy5-dT15 DNA with NS3h, fluorescence interference; actives lie on both sides; signal over control mean, under 1 quenches. fluorescence interference ratio at 100 µM. 6% of 16,000 active;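 active = compound fluorescence over control fluorescence at most 0.8, a quencher, or at least a set upper limit, an enhancer; inactive = ratio between 0.8 and the set upper limit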
HCV NS3h FP – hepatitis C NS3 helicase inhibition, primary screen. NS3h Cy5-dT15 DNA binding, fluorescence polarization. inhibition, % at 100 µM. 1.6% of 16,000 active. AID 687043;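 active = inhibition above the average over every tested compound plus 3 SD, cut at about 40% in these data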
* = called active by the depositor.

SMILES | Cy5 interf NS3h | HCV NS3h FP
CC(=O)Oc1ccc(N2C(=O)c3ccc(C(=O)c4cccc([N+](=O)[O-])c4)cc3C2=O)cc1 | 1 | 5
O=C1NC(=S)N/C1=C\c1ccc(Oc2ccc([N+](=O)[O-])cn2)cc1 | 0.98 | -1
Cc1ccc(-n2nc(-c3ccccc3)c3c2C(=O)C=CC3=O)cc1 | 0.92 | 44*
O=C1C(=O)N(c2cccc(Cl)c2)C(c2ccccc2[N+](=O)[O-])C1=C(O)c1ccccc1 (stereo not given) | 0.9 | 2
COc1cc(NC(=O)c2ccc(Br)cc2)cc(OC)c1 | 1 | 18
COc1ccc(/C=C/C(=O)N(C(C)C)C(C)C)cc1Br | 1 | 8
COC(=O)c1ccc(-n2c(C)cc(C=C3C(=O)N(C)C(=O)N(C)C3=O)c2C)cc1 | 0.8* | 16
COc1ccccc1C(=O)Nc1ccc(Br)cc1 | 0.91 | 0
COc1ccc(C(CC(=O)c2ccccc2)S(=O)(=O)c2ccc(C)cc2)cc1 (stereo not given) | 0.64* | 14
O=C(c1ccc(Cl)c(Cl)c1)N1CCN(C(c2ccccc2)c2ccccc2)CC1 | 0.99 | 8
CC(Nc1cc(N2CCN(C)CC2)ccc1[N+](=O)[O-])c1ccc(Br)cc1 (stereo not given) | 0.9 | 19
COc1ccc(N(CC(=O)Nc2cccc3ccccc23)S(=O)(=O)c2ccc(C)cc2)cc1OC | 0.97 | 12
CS(=O)(=O)N1CCN(Cc2ccccc2Cl)CC1 | 0.61* | 1
O=C1CC(N2CCN(Cc3ccccc3)CC2)C(=O)N1c1cccc(Cl)c1 (stereo not given) | 0.81 | 16
COCCNC(=O)C(=O)Nc1ccc(C)cc1 | 0.98 | -4
CCc1ccc(S(=O)(=O)Nc2cc3c(C(=O)O)c(C)oc3c3ccccc23)cc1 | 0.72* | -18
CC(C)(C)c1ccc(OCC(=O)Nc2cccc(C(=O)Nc3nccs3)c2)cc1 | 0.8* | -6
O=C1NC(=S)N/C1=C/c1ccc(OCc2ccccc2)c(Br)c1 | 0.98 | -4
NS(=O)(=O)c1ccc(NC(=O)c2ccc(Oc3ccccc3)cc2)cc1 | 1.2* | 1
c1ccc(OCCSc2nc3ccccc3s2)cc1 | 0.89 | 8
COC(=O)C1=C(C)N=c2s/c(=C/c3ccc(-c4cccc([N+](=O)[O-])c4)o3)c(=O)n2C1c1ccc(OC(C)=O)cc1 (stereo not given) | 0.91 | 9
O=C1NC(=S)N(c2ccc(Br)cc2)C(=O)/C1=C/c1ccc(O)c(Cl)c1 | 0.94 | 27
COc1ccc(/C=C2/Sc3ccccc3C2=O)cc1 | 0.95 | 14
CCCCNC(=O)/C(=C/c1ccc(-c2cccc([N+](=O)[O-])c2)o1)NC(=O)c1ccc(OC)cc1 | 0.99 | 12
COc1cccc(/C=C2/SC(=S)N(CC(=O)O)C2=O)c1O | 0.98 | 6
SMILES | Cy5 interf NS3h | HCV NS3h FP
C=CCN1C(=O)NC(=O)/C(=C\c2ccc(OCc3ccccc3Cl)c(OC)c2)C1=O | 1.2* | 9
O=C(CC1(O)C(=O)Nc2ccccc21)c1ccco1 (stereo not given) | 0.78* | 7
Cc1oc(C(N)=O)cc1COc1ccccc1C(N)=O | 1.1 | 5
CCOC(=O)C1=C(C)N=c2s/c(=C\c3cccs3)c(=O)n2C1c1ccc(SC)cc1 (stereo not given) | 0.91 | 14
NC(=O)c1nn2c(c1Cl)NC(c1cccs1)CC2C(F)(F)F (stereo not given) | 0.67* | 0
Cc1ccc(S(=O)(=O)OCP(=O)(c2ccccc2)c2ccccc2)cc1 | 0.77* | 9
COc1ccc(C2CC(O)C(C)C(c3ccc(OC)cc3)N2)cc1 (stereo not given) | 0.73* | 16
CCOc1ccc(NC(=S)NC(=O)c2ccc(OC)cc2)c([N+](=O)[O-])c1 | 1 | 8
CCc1ccc(S(=O)(=O)Nc2cc(Br)c(O)c3ccccc23)cc1 | 0.98 | 4
Cc1ccc(NCCC(=O)c2cccc([N+](=O)[O-])c2)cc1Cl | 1 | 9
Nc1nnc(SCC(=O)Nc2ccccc2[N+](=O)[O-])s1 | 0.95 | 3
O=C(CSC1CC(=O)N(c2cccc(Br)c2)C1=O)Nc1ccc(Cl)cc1 (stereo not given) | 0.79* | 43*
c1ccc2cc(OCCOCCOc3ncnc4ccccc34)ccc2c1 | 0.94 | 17
O=C(Nc1ccccc1)Nc1nnc(COc2ccc(F)cc2)s1 | 0.97 | 21
COC(=O)C1=C(C(=O)OC)SC(=C2C(=S)C(C)(C)N(C(=O)c3cccc([N+](=O)[O-])c3)c3ccc(OC)cc32)S1 | 0.53* | 16
CCCC(=O)Nc1cc(OC)ccc1OC | 0.74* | 16
CC1CCN(S(=O)(=O)c2ccc(NC(=O)c3ccc([N+](=O)[O-])cc3)cc2)CC1 | 0.99 | -4
Cc1ccc(/C=N\NC(=O)c2ccccc2C)cc1 | 0.79* | 11
CC(C)COc1ccc(C(=O)Nc2ccccc2)cc1 | 0.95 | 13
Cc1ccc2nc(Nc3nc(C)cc(-c4ccccc4)n3)nc(C)c2c1 | 1.1 | 23
COc1ccc(C2CC(C(F)(F)F)n3ncc(C(=O)Nc4ccccc4SC)c3N2)cc1 (stereo not given) | 1 | 8
C=CCNC(=O)c1ccc(-c2cccc(Cl)c2)o1 | 0.96 | 6
COC(=O)c1ccc(-n2c(C)cc(/C=C3\C(=O)NC(=O)N(c4ccc(OC)cc4)C3=O)c2C)cc1 | 0.99 | 5
CC1S/C(=N\N=C/c2ccc(Cl)cc2)NC1=O (stereo not given) | 0.95 | -6
O=C1C(=O)N(c2ccc(Cl)cc2)C(=O)N1Cc1ccccc1 | 0.93 | 3
SMILES | Cy5 interf NS3h | HCV NS3h FP
Cc1ccc(N2NC(=O)/C(=C\c3ccc(Br)cc3)C2=O)cc1 | 0.91 | 19
O=C(O)c1cccc(C(=O)O)c1N(c1ccccc1)c1ccccc1 | 1 | 3
CCOC(=O)CCc1c(C)nc2c(C)c(-c3ccccc3)[nH]n2c1=O | 1.2* | 8
CC1C(c2ccccc2)NC(c2ccccc2)C(C)C1O (stereo not given) | 1 | -4
O=C1Nc2ccc([N+](=O)[O-])cc2C1=Nc1ccc(-c2ccc(N=C3C(=O)Nc4ccc([N+](=O)[O-])cc43)cc2)cc1 | 0.77* | 8
COc1ccccc1C(=O)Nc1ccc(-c2cc3ccccc3oc2=O)cc1 | 0.76* | -30
CC(=O)Nc1nc(C)c(-c2csc(Nc3ncccn3)n2)s1 | 0.51* | -17
COC(=O)c1ccccc1N(Cc1ccc(Cl)cc1)S(=O)(=O)c1ccc(C)cc1 | 1 | 11
COc1cc(/C=C2\C(=O)NN(c3ccccc3)C2=O)cc(Br)c1OCC(=O)O | 1.1 | 29
COc1ccc(O)c(-c2cc(-c3ccccc3C)[nH]n2)c1 | 0.9 | 26
Cc1ccc(N2C(=O)C3C4C=CC(C5CC45)C3C2=O)cc1Cl (stereo not given) | 0.92 | 4
CCc1ccccc1NC(=O)c1cc2n(n1)C(C(F)(F)F)CC(c1ccccc1)N2 (stereo not given) | 1 | 6
CS(=O)(=O)N1CCN(Cc2ccccc2[N+](=O)[O-])CC1 | 0.72* | 4
Cc1[nH]c2ccccc2c1/C=N\Nc1ccc([N+](=O)[O-])cc1 | 0.97 | 31
C=CCOc1c(Br)cc(/C=C2\C(=O)NC(=O)N(c3ccc(Cl)cc3)C2=O)cc1OC | 1.1 | 16
O=C1CC(c2ccccc2)CC2=C1C(c1cccc([N+](=O)[O-])c1)Nc1ccc(C(=O)c3ccccc3)cc1N2 (stereo not given) | 0.69* | 14
